HIF-2a block: HIF-2a reporter inhibitors, primary screen, luminescence, 786-0 RCC cells. 786-0 RCC cells HIF-2a reporter, luciferase luminescence, overnight. inhibition, % at 18.8 µM. actives 0.72% (n = 360,000);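 active = inhibition of the luminescence signal of 40% or more relative to plate controls, in a single-dose primary screen at 18.75 µM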
CF NFkB block: inhibitors of PAF-induced NF-kB signaling, primary screen, cell-based, GFP fluorescence, uHTS; actives 0.86% (n = 360,000); KKLEB NF-kB-GFP reporter, GFP fluorescence overnight; inhibition, % at 5 µM; AID 588850, 2011;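 active = at least 50% inhibition at 5 µM, scaled per plate between neutral and stimulator controls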;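 also: PAF is a Pseudomonas aeruginosa culture filtrate used as stimulus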
MITF TRPM1 inh: inhibitors of MITF-dependent TRPM1 promoter reporter, primary screen, cell-based, SK-MEL-5, single point, luciferase | SK-MEL-5 TRPM1 promoter luciferase, 24 h | inhibition, % at 12.5 µM | actives 0.83% (n = 330,000) | AID 488899, 2010;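 active = mean inhibition across replicates of 60% or more, whatever share of single replicates reaches that level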
KKLEB tox: cytotoxicity in KKLEB CF airway cells, primary screen, cytotoxicity control for CF NF-kB inhibitor project, cell-based, uHTS, fluorescence assay plates; KKLEB CF airway cells viability, ATPlite luminescence, overnight; hits give low values; cells stimulated with P. aeruginosa culture filtrate; activity change (cytotoxicity), % at 5 µM; actives 0.36% (n = 360,000); AID 602141, 2011;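 active = corrected activity change at or below -50% at 5 µM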
Shn3 inh set2: reduction of Shn3 3'UTR firefly luciferase signal, primary screen, Schnurri-3 inhibitor project, cell-based, Clone20 osteoblasts, set 2 | actives 0.52% (n = 360,000) | Clone20 osteoblast Shn3 3'UTR firefly luciferase, 24 h | inhibition, % at 12.5 µM;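 active = mean inhibition of at least 75% with every replicate also reaching 75%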
Peg3 promoter: Peg3 promoter-driven luciferase inhibitors, primary screen, cell-based, HeLa, luciferase luminescence. HeLa PEG-Prom luciferase reporter, overnight. inhibition, % at 20 µM. actives 1.7% (n = 360,000). AID 588405, 2011;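 active = inhibition of at least 50% at 20 µM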
Numbers stand for hits; 0 = inactive; ? = inconclusive; - = no result shown. Most compounds without a hit are left out; they make up all but 2.7% or so of the library.

SMILES | HIF-2a block | CF NFkB block | MITF TRPM1 inh | KKLEB tox | Shn3 inh set2 | Peg3 promoter
O=C(O)CCCC(=O)Nc1ccccc1C(=O)N1CCOCC1 | 0 | 0 | 0 | 0 | 0 | 0
COc1cc(C(=O)N/N=C(\C)c2ccccn2)cc(OC)c1OC | 0 | 0 | 0 | 0 | 0 | 58
O=C(CCl)N1c2ccccc2CCc2ccccc21 | 0 | 0 | 75 | 0 | 0 | 0
CCN(CC)S(=O)(=O)c1cc(NC(=O)CSc2nc3c(cc2C#N)C(=O)CC(C)(C)C3)ccc1C | 0 | 0 | 0 | 0 | 0 | 54.0
COc1cc(-c2cnc3c(NC=O)cc(-c4ccsc4)cn23)cc(OC)c1OC | 0 | 0 | - | 0 | 0 | 76
Nc1c(N(CCC2=CCCCC2)C(=O)COc2ccc(F)cc2)c(=O)[nH]c(=O)n1Cc1ccccc1 | 0 | 0 | 92.1 | 0 | 0 | 97.3
O=C(CCl)N(c1ccccc1)c1ccccc1 | 0 | 55.8 | 0 | 0 | 0 | 0
N#CCOC(=O)C1CSC2(c3ccc(Br)cc3)CCC(=O)N12 (configuration not stated) | 0 | 0 | 0 | 0 | 0 | 0
CN1CCN(C2Cc3ccccc3Sc3ccc(Cl)cc32)CC1 (configuration not stated) | 0 | 0 | 0 | 0 | 0 | 0
COc1ccc(NC(=O)Nc2cccc3[nH]c([C@@H]4O[C@H](CO)[C@@H](O)[C@H](O)[C@H]4O)nc23)cc1OC1CCCC1 | 0 | 0 | - | 0 | 0 | 0
Nc1ccc(-c2cnc(N)c(C(=O)c3cccnc3)n2)cn1 | 0 | 80.9 | 0 | 0 | 0 | 0
CN(C)CC/C=C1\c2ccccc2COc2ccccc21 | 0 | 0 | 0 | -56 | 0 | 0
NC(=O)C1CCN(C2=C(NS(=O)(=O)c3ccccc3)C(=O)c3ccccc3C2=O)CC1 | 0 | 0 | 0 | 0 | 0 | 0
CCOC(=O)c1c(C)nn(-c2ccc(NC(=O)c3cccs3)cc2)c1C | 0 | 0 | 0 | 0 | 0 | 0
C[C@@H]1CN([C@H](C)CO)S(=O)(=O)c2ccc(-c3ccc(C(=O)N(C)C)cc3)cc2O[C@H]1CN(C)C(=O)Cc1ccccn1 | 0 | 0 | - | 0 | 0 | 0
COc1cc2c(c(OC)c1OC)-c1ccc(N(C)CC(OC)OC)c(=O)cc1[C@@H](NC(C)=O)CC2 | 0 | 0 | 73.2 | 0 | 0 | 0
O=C(COc1cccc(Br)c1)N/N=C/c1ccc2c(c1)OCCO2 | 0 | 0 | - | 0 | 0 | 0
COc1cc2c(O)c3c(c(-c4ccc5c(c4)OCO5)c2cc1OC)C(=O)OC3 | 0 | 76 | 0 | -73 | 0 | 81
COC(=O)c1cn(C(=O)c2ccc3c(c2)OCO3)c2ccccc12 | 0 | 0 | - | 0 | 0 | 0
Oc1ccc(-c2csc(Nc3ccccn3)n2)cc1O | 0 | 0 | 0 | 0 | 0 | 0
COc1ccc(-n2cc(-c3ccc(C)cc3)[n+]3c2SCC3)cc1 | 0 | 0 | 71 | 0 | 0 | 0
COC(=O)C(Nc1ccccc1Cl)(c1cc(C)c(O)c(C)c1)C(F)(F)F (configuration not stated) | 0 | 0 | 0 | 0 | 0 | 0
COc1cccc(C(=O)NCCCNc2nc3cc(C)cc(C)c3cc2C#N)c1 | 0 | 0 | - | 0 | 0 | 66
CCC(=C(c1ccccc1)c1ccc(OCCN(C)C)cc1)c1ccccc1 | 0 | 0 | - | 0 | 0 | 0
COc1ccc(N(C)S(=O)(=O)c2ccc(Cl)c(C(=O)NNC(=O)c3ccccc3O)c2)cc1 | 0 | 0 | 0 | 0 | 0 | 0
SMILES | HIF-2a block | CF NFkB block | MITF TRPM1 inh | KKLEB tox | Shn3 inh set2 | Peg3 promoter
CC(C)C[C@@H](CN1CCCC1CN1C(=S)NC[C@@H]1Cc1ccccc1)N1C[C@H](Cc2ccc(O)cc2)N(CCc2ccccc2)C1=S (some centres not stated) | 0 | - | - | - | - | -
[O-][N+]1=c2ccc(Nc3ccccc3)cc2=NC12CCCCC2 | 0 | 84.7 | 61.1 | 0 | 0 | 104.4
Cc1cc(CSc2ccccc2)ccc1NC(=O)c1ccc(C)c([N+](=O)[O-])c1 | 0 | 0 | 0 | 0 | 0 | 0
C=C1C(=O)CC2=C1[C@](Cc1ccc(F)cc1)(C(=O)OC)N(C(=O)c1ccccc1)C2 | 0 | - | - | - | - | -
Oc1ccc(-c2csc(Nc3cccc4ccccc34)n2)cc1O | 0 | 0 | 0 | 0 | 87 | 0
COc1ccccc1N1CCN(Cc2ccc(O)c3ncccc23)CC1 | 0 | 0 | 87.8 | 0 | 88.3 | 0
C[C@H]1CCCCO[C@H](CN(C)CC2CCCCC2)[C@@H](C)CN([C@@H](C)CO)C(=O)c2cc(NS(=O)(=O)c3ccccc3)ccc2O1 | 0 | 0 | - | 0 | 0 | 0
C/C=C(\C)CN1CCCC(CO)(Cc2ccccc2)C1 (configuration not stated) | 0 | 0 | 0 | 0 | 0 | 0
CCN1/C(=C/c2ccc3cc(C)ccc3[n+]2CC)Sc2cc(C)ccc21 | 63.3 | 0 | 85.1 | 0 | ? | 97.3
COc1ccc(NC(=O)C2Cc3c(-c4cccc(C(C)=O)c4)ccnc3O2)cc1OC (configuration not stated) | 0 | 0 | - | 0 | 91 | 0
CC12CCC(C(=O)N/N=C/c3ccc(O)cc3O)(OC1=O)C2(C)C (configuration not stated) | 0 | 0 | 0 | 0 | 89 | 0
COc1ccc(NC(=O)c2cc(-c3ccncc3)nc3ccc(Br)cc23)cc1OC | 0 | 0 | 0 | 0 | 0 | 94
COc1ccc(CN(CC(=O)NCCc2ccccc2)C(=O)CCC(=O)Nc2ccccn2)cc1 | 0 | 0 | 0 | 0 | 0 | 0
CC(C)C(=O)Nc1ccc(C(=O)N/N=C/c2cc(Br)cc(Br)c2O)cc1 | 0 | 0 | 0 | 0 | 0 | 58.3
COc1cccc2c1C(=O)c1c(O)c3c(c(O)c1C2=O)C[C@](O)(C(C)=O)C[C@H]3O[C@@H]1C[C@@H](N)[C@@H](O)[C@@H](C)O1 | 0 | 64.6 | 88.2 | 0 | 94.1 | 105.0
COc1ccc(CC(=O)N/N=C(\C)c2cccs2)cc1 | 0 | 0 | 0 | 0 | 0 | 0
C[N+]1(C)CC[C@H](OC(=O)[C@@](O)(c2ccccc2)C2CCCC2)C1 | 0 | 0 | 0 | -66.8 | 0 | 0
NS(=O)(=O)c1ccc(CCNC(=O)c2ccc(Cl)c(S(=O)(=O)NCc3ccco3)c2)cc1 | 0 | 0 | 0 | 0 | 0 | 0
CC1CCN(S(=O)(=O)c2ccc(NC(=O)c3ccncc3)cc2)CC1 | 0 | 0 | 0 | 0 | 0 | 0
CCN(CC)CCCNC(=O)c1[nH]c2ccccc2c1Sc1ccc(Cl)cc1 | 0 | 0 | 0 | 0 | 0 | 65.4
COc1cccc2c1C(=O)c1c(O)c3c(c(O)c1C2=O)CC(O)(C(C)=O)CC3OC1CC(O)C(O)C(C)O1 (configuration not stated) | 0 | 0 | 77.3 | 0 | 0 | 0
Cc1cc(C)n(-c2cc(-n3nc(C)cc3C)ncn2)n1 | 0 | 0 | 0 | 0 | 96.2 | 0
CCCCC(O)(CCCC)C(=O)NN(C(=O)OC)c1ccc(C)cc1 | 0 | 0 | 0 | 0 | 0 | 0
